Source: PubChem BioAssay (EPA / NIEHS)
Where “and” joins values, the source holds several entries; their conditions need not be identical. Identical values can stand only once. Inconclusive results are not listed. A structure can be active in one record and inactive in another. Calls of active or inactive are those of the source. Rule for the calls, unless noted: active = hit-call score of the fitted dose curve at least 0.9, where 1 is the maximum; inactive = score below 0.9.

Tests used:
[1] = read-out: Collagen I, COL1A1 (gene 1277); assay: BSK_MyoF_CollagenI: BioMAP Diversity Plus: MyoF Assay for Collagen I Biomarker Activity (AID 2284238); conditions: primary human lung fibroblasts
Method in brief: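 Collagen I levels measured by ELISA on human lung fibroblast cultures 24 h post-dosing, with curve fitting in the positive direction relative to DMSO; SRB staining of parallel wells marked cytotoxicity.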

[2] = read-out: Collagen III, COL3A1 (gene 1281); assay: BSK_MyoF_CollagenIII: BioMAP Diversity Plus: MyoF Assay for Collagen III Biomarker Activity (AID 2284239); conditions: primary human lung fibroblasts
Method in brief: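 Collagen III biomarker quantified by ELISA in human lung fibroblast cultures 24 h after dosing. Activity fitted in the positive direction against DMSO as baseline.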

[3] = read-out: Interleukin 17F (IL17F), IL17F (gene 112744); assay: BSK_BT_xIL17F: BioMAP Diversity Plus: BT Assay for Interleukin 17F (IL17F) Biomarker Activity (AID 2284243); conditions: primary human B cells with PBMC
Method in brief: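 Human B cells co-cultured with PBMC; secreted IL-17F quantified by LumineX xMAP 24 hours after chemical dosing. Activity fitted in the positive direction against DMSO negative control as baseline.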

[4] = read-out: Actin alpha 1 (ACTA1), ACTA1 (gene 58); assay: BSK_MyoF_ACTA1: BioMAP Diversity Plus: MyoF Assay for Actin alpha 1 (ACTA1) Biomarker Activity (AID 2284244); conditions: primary human lung fibroblasts
Method in brief: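 Human lung fibroblasts (MyoF system) dosed with test chemical for 24 h; α-SMA measured by ELISA. Gain of signal fitted relative to DMSO negative control as baseline.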

[5] = read-out: Interleukin 2 (IL2), IL2 (gene 3558); assay: BSK_BT_xIL2: BioMAP Diversity Plus: BT Assay for Interleukin 2 (IL2) Biomarker Activity (AID 2284245); conditions: primary human B cells with PBMC
Method in brief: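 Human B cells co-cultured with PBMC, exposed to test chemical for 24 h. Secreted IL-2 quantified by Luminex xMAP bead immunoassay; activity fitted in the positive direction relative to DMSO vehicle baseline.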

[6] = read-out: Basic fibroblast growth factor (bFGF), FGF2 (gene 2247); assay: BSK_MyoF_bFGF: BioMAP Diversity Plus: MyoF Assay for Basic fibroblast growth factor (bFGF) Biomarker Activity (AID 2284246); conditions: primary human lung fibroblasts
Method in brief: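 Human lung fibroblasts were dosed with chemicals and bFGF was quantified by ELISA 24 h later. Activity was fitted in the gain-of-signal direction relative to DMSO as negative control and baseline. Parallel SRB total-protein staining tracked overt cytotoxicity.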

[7] = read-out: Collagen IV, COL4A1 (gene 1282); assay: BSK_MyoF_CollagenIV: BioMAP Diversity Plus: MyoF Assay for Collagen IV Biomarker Activity (AID 2284247); conditions: primary human lung fibroblasts
Method in brief: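 Primary human lung fibroblasts were exposed to test chemicals and sampled 24 h after dosing. Collagen IV levels were measured by ELISA and fitted in the positive direction against DMSO as negative control and baseline.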

[8] = read-out: Monokine induced gamma interferon (MIG), CXCL9 (gene 4283); assay: BSK_KF3CT_MIG: BioMAP Diversity Plus: KF3CT Assay for Monokine induced gamma interferon (MIG) Biomarker Activity (AID 2284248); conditions: primary human keratinocytes with fibroblasts
Method in brief: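 Parallel cultures were stained with SRB (560 nm) to check cytotoxicity. MIG was quantified by ELISA in a primary human skin keratinocyte/fibroblast co-culture 24 h post-dosing, with gain of signal fitted relative to DMSO.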

[9] = read-out: Collagen I, COL1A1 (gene 1277); assay: BSK_hDFCGF_CollagenI: BioMAP Diversity Plus: hDFCGF Assay for Collagen I Biomarker Activity (AID 2284250); conditions: primary human foreskin fibroblasts
Method in brief: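 Primary human foreskin fibroblasts (hDFCGF system) exposed to chemical for 24 h; Collagen I measured by ELISA. Activity fitted in the positive direction relative to DMSO baseline, with SRB total-protein staining in parallel cultures for overt cytotoxicity.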

[10] = read-out: Interferon-inducible T-cell alpha chemoattractant (ITAC), CXCL11 (gene 6373); assay: BSK_hDFCGF_ITAC: BioMAP Diversity Plus: hDFCGF Assay for Interferon-inducible T-cell alpha chemoattractant (ITAC) Biomarker Activity (AID 2284251); conditions: primary human foreskin fibroblasts
Method in brief: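 Fibroblasts (human foreskin, primary) are treated with chemical, cultured 24 h, then assayed for I-TAC by ELISA. Overt toxicity is checked in parallel cultures by sulforhodamine B staining of total protein at the same time point.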

[11] = read-out: Monocyte Chemoattractant Protein-1 (MCP1), CCL2 (gene 6347); assay: BSK_IMphg_MCP1: BioMAP Diversity Plus: IMphg Assay for Monocyte Chemoattractant Protein-1 (MCP1) Biomarker Activity (AID 2284253); conditions: primary human endothelial cells with macrophages
Method in brief: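 Human venular endothelial cells co-cultured with macrophages; MCP-1 measured by ELISA 24 hours post-dose and fitted against DMSO. Cytotoxicity monitored by SRB total-protein staining in parallel cultures.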

[12] = read-out: Interleukin-8 (IL8), CXCL8 (gene 3576); assay: BSK_KF3CT_IL8: BioMAP Diversity Plus: KF3CT Assay for Interleukin-8 (IL8) Biomarker Activity (AID 2284254); conditions: primary human keratinocytes with fibroblasts
Method in brief: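 IL-8 by ELISA in primary human skin co-culture (keratinocytes plus fibroblasts) 24 h post-dose, DMSO as baseline. Cytotoxicity assessed in parallel by sulforhodamine B total-protein staining.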

[13] = read-out: Macrophage Inflammatory Protein-1 Alpha (MIP1a), CCL3 (gene 6348); assay: BSK_IMphg_MIP1a: BioMAP Diversity Plus: IMphg Assay for Macrophage Inflammatory Protein-1 Alpha (MIP1a) Biomarker Activity (AID 2284255); conditions: primary human endothelial cells with macrophages
Method in brief: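 Co-culture of human venular endothelial cells and macrophages exposed to compounds for 24 h; MIP-1a measured by ELISA relative to DMSO. Cytotoxicity assessed in parallel cultures by sulforhodamine B total-protein staining at 560 nm.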

[14] = read-out: Plasminogen activator inhibitor-1 (PAI1), SERPINE1 (gene 5054); assay: BSK_MyoF_PAI1: BioMAP Diversity Plus: MyoF Assay for Plasminogen activator inhibitor-1 (PAI1) Biomarker Activity (AID 2284256); conditions: primary human lung fibroblasts;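 note: PAI-1 protein level measured by ELISA in fibroblast cultures; PAI-1 read 24 h after compound addition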
Method in brief: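 Human lung fibroblasts (MyoF system) were exposed to test chemicals for 24 h, then PAI-1 was quantified by ELISA. Activity was fitted in the positive (signal-gain) direction relative to DMSO vehicle as baseline.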

[15] = CCTE_Mundy_HCI_hNP1_Casp3_7: CCTE's Caspase-Glo 3/7 Assay in human neuroprogenitor cells for Apoptosis, Mundy Lab (AID 2284240)
Method in brief: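 Apoptosis is scored by activated caspase-3/7 luminescence in WA09-derived neural progenitor cells, measured 26.5 h after chemical dosing. Values represent gain of signal relative to DMSO vehicle.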

[16] = CCTE_Mundy_HCI_hNP1_CellTiter: CCTE's Cell Titer-Glo 2 Assay in human neuroprogenitor cells for Viability, Mundy Lab (AID 2284241; active = hit-call score of the fitted dose curve at least 0.9, where 1 is the maximum)
Method in brief: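 Human neural progenitor cells (hNP1, WA09-derived) were plated on poly-L-ornithine/laminin and grown 40 to 44 hours at 37 °C, 5% CO2 before chemical addition. Twenty-four hours later, ATP was measured by CellTiter-Glo luminescence; loss of signal versus DMSO indicates reduced viability.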

[17] = TAMU_PeakParms_SingleDonor1434_QT: Texas A&M University (TAMU) 1.5-hr Human Induced Pluripotent Stem Cell (iPSC)-derived Cardiomyocytes Calcium (Ca+2) Flux Assay for Cardiotoxicity: QT (decay-rise ratio) (AID 2284235; active = hit-call score of the fitted dose curve at least 0.9, where 1 is the maximum)
Method in brief: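 iPSC-derived cardiomyocytes (single donor 1434) dosed at 0.2, 1, 10, 100 uM final in 0.5% DMSO, 90 min at 37C. Ca2+ flux fluorescence decay/rise ratio; EC05 (5% increase versus DMSO) as POD, excluding beat-arrest and severe-notch data.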

[18] = CCTE_Mundy_HCI_Cortical_NOG_NeuronCount: CCTE's Neurite Outgrowth Assay in rat cortical cells for Neuron Count, Mundy Lab (AID 2284236; active = hit-call score of the fitted dose curve at least 0.9, where 1 is the maximum;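 note: neurons counted by imaging betaIII-tubulin and Hoechst stained cortical cells; cells exposed to compound for about 48 hours before fixation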)
Method in brief: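 Read-out: neuron number by high-content imaging of betaIII-tubulin (Alexa Fluor-488) and Hoechst-labelled rat primary cortical cells.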

Measured: AC50

CN(CCO)S(=O)(=O)C(F)(F)C(F)(F)C(F)(F)C(F)(F)C(F)(F)C(F)(F)C(F)(F)C(F)(F)F
inactive: [2] | [3] | [4] | [5] | [6] | [7] | [8] | [10] | [11] | [12] | [13] | [14]
active: [1] 1.82 µM and 2.36 µM | [3] 1.93 µM | [9] 1.65 µM and 879 nM | [12] 1.42 µM

O=P(O)(O)CCC(F)(F)C(F)(F)C(F)(F)C(F)(F)C(F)(F)C(F)(F)F
not listed: [17] | [18]
inactive: all other assays above

C=CC(=O)OCCC(F)(F)C(F)(F)C(F)(F)C(F)(F)C(F)(F)C(F)(F)C(F)(F)C(F)(F)F
inactive: [1] | [2] | [15] | [16] | [3] | [4] | [5] | [6] | [7] | [8] | [9] | [10] | [11] | [12] | [13] | [14]
active: [12] 16.9 µM

COCN(COC)c1nc(N(COC)COC)nc(N(COC)COC)n1
inactive: [1] | [2] | [3] | [4] | [5] | [6] | [7] | [14]

OCC(F)(F)C(F)(F)C(F)(F)C(F)(F)C(F)(F)C(F)(F)C(F)(F)C(F)(F)C(F)(F)C(F)(F)C(F)(F)F
active: [3] 13.9 nM and 23.8 nM | [9] 42.7 nM and 48.2 nM
not listed: [17] | [18]
inactive: all other assays above

CC(=O)Nc1ccc(O)cc1
inactive: [17] | [18] | [15]

COC1=CC(=O)C[C@@H](C)[C@]12Oc1c(Cl)c(OC)cc(OC)c1C2=O
active: [1] 20 µM | [2] 3.97 µM
inactive: [3] | [4] | [5] | [6] | [7] | [14]

O=C(CC(=O)C(F)(F)C(F)(F)C(F)(F)F)c1cccs1
inactive: [15] | [16] | [4] | [6] | [7] | [8] | [9] | [10] | [12] | [14]
active: [1] 17.8 µM and 7.76 µM | [2] 8.37 µM and 7.86 µM | [3] 23.2 µM and 25.1 µM | [4] 7.95 µM | [5] 55.6 µM and 46.2 µM | [7] 8.25 µM | [9] 8.04 µM | [10] 7.8 µM | [11] 27.7 µM and 25.5 µM | [13] 52.5 µM and 24.1 µM

O=C1c2ccc(O)c(O)c2C(=O)c2c(O)ccc(O)c21
inactive: [1] | [2] | [3] | [4] | [5] | [6] | [7] | [14]
